Bioassay records from PubChem.
ALOX12 inh: Primary qHTS assay for inhibitors of human arachidonate 12S-lipoxygenase (ALOX12): Round 2 | Polyunsaturated fatty acid lipoxygenase ALOX12 (Homo sapiens), P18054 | purified 12hLO, xylenol orange hydroperoxide absorbance | Potency, µM (series often up to 108 µM), without a hit: at the top dose activity change, negative = inhibition, usual class: inhibitors | actives 1.1% (n = 580,000) | AID 1671190, 2021; note: potency is the fitted concentration of half-maximal effect
Target sequence (P18054 whole entry, looked up): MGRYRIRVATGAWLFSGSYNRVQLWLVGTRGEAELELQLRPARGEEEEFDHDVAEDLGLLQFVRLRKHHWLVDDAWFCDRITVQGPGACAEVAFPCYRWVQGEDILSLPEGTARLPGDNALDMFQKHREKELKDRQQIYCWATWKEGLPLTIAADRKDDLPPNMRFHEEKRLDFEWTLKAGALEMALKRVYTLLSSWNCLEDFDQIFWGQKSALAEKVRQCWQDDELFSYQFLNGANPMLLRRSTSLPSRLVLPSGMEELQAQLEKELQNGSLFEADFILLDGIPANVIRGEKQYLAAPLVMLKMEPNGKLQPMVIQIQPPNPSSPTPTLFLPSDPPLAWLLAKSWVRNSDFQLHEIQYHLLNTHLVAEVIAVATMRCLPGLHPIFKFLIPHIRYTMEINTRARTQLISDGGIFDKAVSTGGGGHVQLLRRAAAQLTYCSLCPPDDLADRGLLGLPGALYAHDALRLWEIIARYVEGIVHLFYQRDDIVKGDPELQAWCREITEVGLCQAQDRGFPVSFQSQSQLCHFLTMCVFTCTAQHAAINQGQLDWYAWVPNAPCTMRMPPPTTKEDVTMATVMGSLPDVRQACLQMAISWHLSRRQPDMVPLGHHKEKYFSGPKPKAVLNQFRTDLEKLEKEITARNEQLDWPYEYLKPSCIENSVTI
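Purified human 12hLO (150 nM final) in 25 mM Hepes, 0.01% Triton X-100, pH 7.0 was preincubated 15 min at room temperature with compound. Then 40 uM arachidonic acid was added, 30 min. Hydroperoxide was read by Fe-XO absorbance ratio 573/405 nm.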
IL1B secr inh: qHTS for Inhibitors of Inflammasome Signaling: IL-1-beta AlphaLISA Primary Screen; THP-1 LPS/ATP IL-1B secretion, AlphaLISA, 16 h; stronger effect = lower value; activity change, % at 57.5 µM; actives 4.7% (n = 360,000); AID 743279, 2014; in the data active = activity change below about -50%; inconclusive = mostly about -30% to -49%
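THP-1 cells pretreated 1 hr with compounds (up to 57.5 uM final), then stimulated with LPS (250 ng/mL final) plus ATP (1.25 mM final); secreted IL-1B measured by AlphaLISA after 16 hr, decreased signal indicating inhibition.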
HT1080-NT tox: qHTS for induction of synthetic lethality in tumor cells producing 2HG: qHTS for the HT-1080-NT fibrosarcoma cell line. Potency, µM (doses to about 46.1 µM), for inactives: at the top dose activity, negative = less viability, hits mostly cytotoxic. AID 686970, 2013. actives 1.6% (n = 360,000). HT-1080-NT fibrosarcoma viability, CellTiter-Glo ATP luminescence, 48 h;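 note: NT is the 2HG producing partner of a matched IDH1 knockdown line; potency is the fitted concentration of half-maximal effect; 0% = DMSO-treated cells and -100% = media-only wells without cells; nearly all actives have a fitted effect of over 55% in size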
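750 cells/well, RPMI + 5% FBS; 2 h settle, compound pin-transfer, 48 h at 37 degrees C. CellTiter-Glo 10 min RT, luminescence. Normalized to DMSO and media-only wells.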
TDP1 cell noCPT: qHTS for Inhibitors of human tyrosyl-DNA phosphodiesterase 1 (TDP1): qHTS in cells in absence of CPT; DT40 Tdp1-/- hTDP1 cells, no CPT, ATP luminescence, 48 h; Potency, µM (series often up to 46.2 µM), for inactives: at the highest dose activity change, negative = growth inhibition, usual class: inhibitors; actives 15% (n = 420,000); AID 686978, 2013; note: potency is the fitted concentration of half-maximal effect; nearly all actives have a fitted effect of over 55% in size
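A cellular qHTS used chicken DT40 cells lacking endogenous Tdp1 but carrying stably transfected human TDP1. Compounds were applied without camptothecin, and cell growth kinetics were judged by ATP-dependent luminescence after ≥48 hr.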
TDP1 cell CPT: qHTS for Inhibitors of human tyrosyl-DNA phosphodiesterase 1 (TDP1): qHTS in cells in presence of CPT. chicken DT40 Tdp1-/-;hTDP1 cells + 20 nM CPT, ATP luminescence, 48 h. Potency, µM (titrated, usually from 46.2 µM), without a hit: at the highest dose activity change, negative = growth inhibition, most hits filed as inhibitors. actives 12% (n = 420,000); note: potency is the fitted concentration of half-maximal effect; nearly all actives have a fitted effect of over 55% in size
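Chicken DT40 Tdp1-/- cells complemented with human TDP1, 400 cells/well, exposed to compounds plus 20 nM camptothecin for at least 48 h at 37 C; viability read as ATP content by CellTiter-Glo luminescence.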
HT1080 IDH1KD tx: qHTS for induction of synthetic lethality in tumor cells producing 2HG: qHTS for the HT-1080-IDH1KD cell line | HT-1080 IDH1 knockdown viability, ATP luminescence, 48 h | Potency, µM (top dose mostly 46.1 µM), inactives show at the highest dose activity, negative = toxicity, usual class: cytotoxic | actives 2% (n = 360,000) | AID 686971, 2013;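 note: potency is the fitted concentration of half-maximal effect; 0% = DMSO wells and -100% = cell-free medium wells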
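HT-1080-IDH1KD cells (IDH1 knocked down), 750/well in RPMI with 5% FBS, treated with compound 48 h at 37 degrees C. Viability by CellTiter-Glo luminescence, normalised to DMSO and no-cell wells; concentration-response curves classed.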
* hit, by the source's call; ? = inconclusive; . = no result shown; [ ] = dose if it differs, or a comment. Many of the other results were omitted from the sample, so hits are more common in it than they were. Unless noted, calls come from the whole dose curve; as a rule, active = well fitted curve in the direction sought with a large enough effect; inconclusive = small, poorly fitted or top-dose-only effect, or another doubt; inactive = no such curve, though single readings can be large; an effect the other way counts as inactive or inconclusive. Unless noted, % is set by controls: 0 for no effect and ±100 for the full control effect.

SMILES	ALOX12 inh	IL1B secr inh	HT1080-NT tox	TDP1 cell noCPT	TDP1 cell CPT	HT1080 IDH1KD tx
Cc1ccc(-n2c(=O)c3c(cc(C)n3C)n(CC(=O)Nc3ccccc3F)c2=O)cc1	-2%	.	.	.	.	.
Cc1ccc(C(=O)C(C)Oc2cccc(NC(=O)c3ccco3)c2)cc1 (stereo not drawn)	0%	-17	-1%	26µM*	?	0%
CC(=O)[C@@]1(O)C(C)CC2C3C=C(C)C4=Cc5c(cnn5-c5ccccc5)C[C@]4(C)C3C(O)C[C@@]21C (stereo partly drawn)	-74%	-91*	4.6µM*	5.2µM*	4.6µM*	21µM*
CC(C)CC(NC(=O)OCc1ccccc1)C(=O)NC(Cc1ccccc1)C(=O)CCl (stereo not drawn)	-30%	-100*	?	2.9µM*	4.6µM*	?
CC(C)NC(=O)CNC(=O)CCc1ncc(-c2ccc(F)cc2F)o1	18%	.	.	.	.	.
O=C(Nc1ccc(F)c(F)c1)c1ccc(Cn2ccn3nc4c(c3c2=O)CCCC4)cc1	22%	.	.	.	.	.
CN(CC(=O)Nc1cccc2ccccc12)C(=O)c1ccc(NS(=O)(=O)c2ccc(F)cc2)cc1	-2%	.	.	.	.	.
COc1cc(Cl)ccc1OCc1nnc(C(=O)N2CCC[C@@H]2c2cccc(F)c2)n1-c1ccccc1	6%	.	.	.	.	.
CCN(c1ccccc1)S(=O)(=O)c1ccc(C(=O)N(C)CCc2ccc(OC)c(OC)c2)cc1	-9%	-18	-14%	21µM*	?	-1%
Cc1ccc(NC(=O)CCn2c(=O)c3cccn3c3ccccc32)cc1C	1%	61	-22%	18µM*	?	-12%
COc1ccc(Nc2nc(N)nc(CSc3nnc(C)s3)n2)cc1	128%	-12	-3%	-23%	-18%	-9%
Cc1ccccc1[C@H]1[C@@H](C(=O)NC(CO)CO)C[C@@](C)(C(=O)O)N1C	-3%	.	.	.	.	.
CCc1cc(=O)oc2cc(OCC(=O)N3CCCc4cc(OC)ccc43)ccc12	-2%	.	.	.	.	.
CCC1=NN(C(=O)C(=O)Nc2ccc(Br)cc2)C(O)(C(F)(F)F)C1 (stereo not drawn)	?	44	21µM*	-3%	-12%	?
COc1ccc(/C=C(\C#N)C(=O)NC2CC2)cc1	4%	.	.	.	.	.
CC1=C[C@@H](CNC(=O)COc2ccccc2)[C@H](C(C)C)C[C@H]1Cc1nc2ccncc2[nH]1	5%[176 µM]	.	.	.	.	.
CCOC(=O)c1cc(/C(C)=N/OC(=O)c2ccc(C(C)(C)C)cc2)on1	0%	16	2%	16µM*	?	8%
CCc1nnc2c3ccccc3nc(Nc3ccc(F)c(Cl)c3)n12	-15%	.	.	18µM*	18µM*	.
COc1ccc2cnn(CC(=O)Nc3ccccc3Br)c(=O)c2c1OC	-16%	.	.	.	.	.
CCOCCCn1c(SCC(=O)Nc2ccc(NC(C)=O)cc2)nc2ccccc2c1=O	5%	0	-1%	-6%	-13%	-1%
O=C(NCc1ccc(-c2nc3ccccc3s2)cc1)c1ccco1	-19%	-1	9%	-5%	-13%	7%
COc1ccccc1NS(=O)(=O)c1cc([N+](=O)[O-])ccc1N/N=C/c1c[nH]c2ccccc12	0%	-81*	?	?	?	?
